Experimental data taken from PubChem BioAssay.
Activity calls are given as the source filed them. Unless noted, how the calls were made is not given here.

Tests used:
[1] = anti-His antibody binders, primary screen, artefact control for SMM control protein annotation, biochemical, small-molecule microarray, 635 nm fluorescence (AID 1128); conditions: anti-His Alexa647 antibody binding, higher = more signal;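 further: score merges feature fluorescence with signal-to-noise for each printed compound spot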
[2] = test system: Human papillomavirus type 1a E7 protein (residues 1-88); test: HPV1a E7 small-molecule binders, primary screen, biochemical, small-molecule microarray, residues 1-88, 635 nm (AID 1129); conditions: small-molecule microarray binding, fluorescence 635 nm; higher = more signal
[3] = biological target: Focal adhesion kinase 1 (Homo sapiens) (UniProt Q05397); test: small-molecule microarray binders of FAK, primary screen, biochemical, 635/667 nm fluorescence, BSA, DTT (AID 1130); conditions: PTK2 binding, 635 nm fluorescence, higher = more signal;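 further: composite of spot emission at 667 nm and signal to noise over triplicate slides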
[4] = test system: Fibrinogen (Alexa647-labelled); test: fibrinogen binders on compound microarrays, profiling panel, artefact control for SMM control-protein annotation, biochemical, small-molecule microarray, 635/667 nm fluorescence (AID 1131); conditions: fibrinogen-A647 binding fluorescence, higher = more signal;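 further: z-score merges 667 nm fluorescence with per-spot signal-to-noise over triplicate slides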
[5] = biological target: Follistatin (Homo sapiens) (UniProt P19883); test: follistatin binders on small-molecule microarrays, primary screen, biochemical, small-molecule microarray, 635/667 nm fluorescence (AID 1132); conditions: FST binding, 635 nm fluorescence, higher = more signal
[6] = biological target: Fibroblast growth factor 2 (Homo sapiens) (UniProt P09038); test: FGF2 binders on small-molecule microarrays, primary screen, biochemical, small-molecule microarray, 635/667 nm fluorescence (AID 1133); conditions: small-molecule microarray binding, FGF2, fluorescence 635/667; higher = more signal
[7] = mitochondrial membrane potential change in A549 cells, profiling panel, cell-based, JC-1 fluorescence, basal, 24 h, 100 nL (AID 1138); conditions: higher = more signal;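 further: A549 lung adenocarcinoma cells under basal conditions with no added stimulus; test concentration not given here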
[8] = test system: Lefty1; test: Lefty1 binders on small-molecule microarrays, primary screen, biochemical, small-molecule microarray, 635/667 nm fluorescence (AID 1139); conditions: small-molecule microarray binding, fluorescence 635/667; higher = more signal
[9] = test system: wheat germ agglutinin (Triticum aestivum), Alexa647-labelled; test: wheat germ agglutinin binders on compound microarrays, profiling panel, artefact control for SMM control-protein annotation, biochemical, small-molecule microarray, 635/667 nm fluorescence (AID 1140); conditions: WGA-A647 binding, 635 nm fluorescence, higher = more signal;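 further: score merges 667 nm feature emission with signal to noise over triplicate slides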
[10] = biological target: Luciferin 4-monooxygenase (Photinus pyralis) (UniProt P08659); test: firefly luciferase enzyme inhibitors, primary screen, biochemical, luminescence, purified enzyme, 2006 set (AID 1141); conditions: SteadyGlo luminescence, 30 min, higher = more signal, called active from +8 up or from −8 down;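 further: cell-free assay with purified firefly luciferase at 100 ng per well in PBS; test concentration not given here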
[11] = test system: Wnt5a (protein binding on small-molecule microarray); test: Wnt5a binders on small-molecule microarray, primary screen, biophysical, 635/667 nm fluorescence (AID 1142); conditions: 635 nm fluorescence, higher = more signal;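 further: fluorescence read at 667 nm with signal to noise per printed feature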
[12] = cell viability in Huh7 cells, primary screen, cytotoxicity control for HCV replication inhibitor project, CellTiter-Glo luminescence, basal, 48 h (AID 1143); conditions: Huh7 HCV replicon, higher = more signal, called active from +8 up or from −8 down;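 further: Huh7 hepatoma cells carrying a hepatitis C replication reporter with no stimulus; test concentration not given here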
[13] = P. aeruginosa biofilm formation inhibitors, primary screen, PAO1 strain, BacTiter-Glo luminescence, LB-PBS (AID 1144); conditions: 12 h, higher = more signal
[14] = CREB reporter modulators without forskolin, primary screen, cell-based, PC12, CRE-LacZ reporter, unstimulated (AID 1145); conditions: no forskolin, luminescence, 4.5 h, higher = more signal, called active from +8 up or from −8 down
[15] = CREB reporter modulators under forskolin, primary screen, cell-based, PC12, CRE-LacZ reporter, forskolin-stimulated (AID 1146); conditions: luminescence, 4.5 h, higher = more signal, called active from +8 up or from −8 down;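 further: PC12 cells with 6xCRE LacZ reporter stimulated by forskolin 10 µM; beta-galactosidase reporter signal reflecting CREB driven transcription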
[16] = biological target: Streptavidin (Streptomyces avidinii) (UniProt P22629); test: streptavidin binders on small-molecule microarray, primary screen, artefact control for SMM compound annotation, biophysical, 635/667 nm fluorescence (AID 1147); conditions: streptavidin binding, higher = more signal;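 further: signal reflects streptavidin binding to arrayed compounds as a control protein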
[17] = small-molecule binders of probe aInhba, primary screen, biochemical, small-molecule microarray, 635/667 nm fluorescence (AID 1148); conditions: higher = more signal;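 further: score merges 667nm spot fluorescence with signal-to-noise for antibody binding to printed compounds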
[18] = biological target: Torsin-1A (Homo sapiens) (UniProt O14656); test: torsin A binders from cell lysate, primary screen, small-molecule microarray, wild-type, 635/667 nm (AID 1149); conditions: COS7 hTOR1A-WT lysate, 635 nm fluorescence, higher = more signal
[19] = biological target: Torsin-1A (Homo sapiens) (UniProt O14656); test: small-molecule binders of mutant TOR1A in lysate, primary screen, cell lysate, small-molecule microarray, COS7 lysate, 635/667 nm fluorescence (AID 1150); conditions: COS7 hTOR1A mutant lysate, 635 nm fluorescence, higher = more signal;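 further: score pools 667 nm emission and signal to noise measuring lysate protein binding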
[20] = test system: Sonic hedgehog protein (Shh); test: small-molecule binders of Shh protein, primary screen, biochemical, small-molecule microarray, 635/667 nm fluorescence (AID 1151); conditions: small-molecule microarray binding, 635 nm fluorescence; higher = more signal;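 further: Shh protein binding to compounds spotted on small-molecule microarray slides; score combines spot fluorescence intensity with signal-to-noise across triplicate slides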

Sequence of Follistatin (Homo sapiens) (P19883 whole entry, looked up): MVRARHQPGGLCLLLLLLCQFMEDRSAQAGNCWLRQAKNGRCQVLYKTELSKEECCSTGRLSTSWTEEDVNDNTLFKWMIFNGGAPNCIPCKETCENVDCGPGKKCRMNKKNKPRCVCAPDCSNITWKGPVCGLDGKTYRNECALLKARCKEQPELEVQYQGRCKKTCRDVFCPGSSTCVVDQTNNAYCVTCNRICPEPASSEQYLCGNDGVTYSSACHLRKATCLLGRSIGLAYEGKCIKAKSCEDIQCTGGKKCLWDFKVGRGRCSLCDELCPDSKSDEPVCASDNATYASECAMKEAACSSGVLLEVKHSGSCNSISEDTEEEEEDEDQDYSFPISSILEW
Sequence of Focal adhesion kinase 1 (Homo sapiens) (Q05397 whole entry, looked up): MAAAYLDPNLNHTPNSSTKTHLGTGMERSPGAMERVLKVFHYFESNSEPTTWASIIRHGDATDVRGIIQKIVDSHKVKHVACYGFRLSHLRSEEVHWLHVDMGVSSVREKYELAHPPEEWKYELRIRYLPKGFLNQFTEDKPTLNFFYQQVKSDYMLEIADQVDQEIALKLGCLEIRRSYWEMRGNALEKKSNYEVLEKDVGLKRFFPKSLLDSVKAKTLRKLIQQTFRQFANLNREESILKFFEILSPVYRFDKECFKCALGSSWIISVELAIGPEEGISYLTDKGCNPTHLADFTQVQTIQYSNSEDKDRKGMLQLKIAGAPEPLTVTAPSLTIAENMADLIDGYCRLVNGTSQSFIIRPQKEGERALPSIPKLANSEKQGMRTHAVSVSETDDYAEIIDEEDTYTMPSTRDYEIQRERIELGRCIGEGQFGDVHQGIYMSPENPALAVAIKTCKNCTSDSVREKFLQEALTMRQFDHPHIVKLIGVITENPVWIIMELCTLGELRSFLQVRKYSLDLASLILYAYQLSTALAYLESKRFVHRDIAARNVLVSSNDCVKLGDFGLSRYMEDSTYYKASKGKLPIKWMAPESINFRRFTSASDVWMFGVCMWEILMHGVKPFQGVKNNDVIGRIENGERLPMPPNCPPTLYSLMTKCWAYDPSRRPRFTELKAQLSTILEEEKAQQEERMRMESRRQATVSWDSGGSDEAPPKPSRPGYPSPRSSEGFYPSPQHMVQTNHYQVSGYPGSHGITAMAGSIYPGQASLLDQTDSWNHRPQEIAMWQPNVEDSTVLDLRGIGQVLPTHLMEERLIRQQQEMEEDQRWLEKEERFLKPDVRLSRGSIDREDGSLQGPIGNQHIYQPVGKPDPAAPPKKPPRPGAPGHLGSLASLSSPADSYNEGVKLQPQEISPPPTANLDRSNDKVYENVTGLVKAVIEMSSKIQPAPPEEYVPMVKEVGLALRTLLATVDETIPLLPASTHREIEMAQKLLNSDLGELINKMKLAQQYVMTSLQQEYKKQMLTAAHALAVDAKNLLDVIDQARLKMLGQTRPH
Sequence of Streptavidin (Streptomyces avidinii) (P22629 whole entry, looked up): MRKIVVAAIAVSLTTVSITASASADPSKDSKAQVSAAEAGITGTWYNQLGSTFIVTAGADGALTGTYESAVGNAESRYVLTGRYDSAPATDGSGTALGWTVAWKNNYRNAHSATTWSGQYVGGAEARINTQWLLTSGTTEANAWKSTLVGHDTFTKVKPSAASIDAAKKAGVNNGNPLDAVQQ
Sequence of Fibroblast growth factor 2 (Homo sapiens) (P09038 whole entry, looked up): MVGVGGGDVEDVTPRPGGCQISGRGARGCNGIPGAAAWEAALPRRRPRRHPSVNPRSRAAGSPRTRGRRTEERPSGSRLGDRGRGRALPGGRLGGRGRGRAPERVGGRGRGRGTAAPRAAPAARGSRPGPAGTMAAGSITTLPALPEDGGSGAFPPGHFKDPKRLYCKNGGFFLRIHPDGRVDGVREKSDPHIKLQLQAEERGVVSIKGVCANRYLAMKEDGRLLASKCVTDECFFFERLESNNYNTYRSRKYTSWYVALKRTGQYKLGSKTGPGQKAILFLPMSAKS
Sequence of Luciferin 4-monooxygenase (Photinus pyralis) (P08659 whole entry, looked up): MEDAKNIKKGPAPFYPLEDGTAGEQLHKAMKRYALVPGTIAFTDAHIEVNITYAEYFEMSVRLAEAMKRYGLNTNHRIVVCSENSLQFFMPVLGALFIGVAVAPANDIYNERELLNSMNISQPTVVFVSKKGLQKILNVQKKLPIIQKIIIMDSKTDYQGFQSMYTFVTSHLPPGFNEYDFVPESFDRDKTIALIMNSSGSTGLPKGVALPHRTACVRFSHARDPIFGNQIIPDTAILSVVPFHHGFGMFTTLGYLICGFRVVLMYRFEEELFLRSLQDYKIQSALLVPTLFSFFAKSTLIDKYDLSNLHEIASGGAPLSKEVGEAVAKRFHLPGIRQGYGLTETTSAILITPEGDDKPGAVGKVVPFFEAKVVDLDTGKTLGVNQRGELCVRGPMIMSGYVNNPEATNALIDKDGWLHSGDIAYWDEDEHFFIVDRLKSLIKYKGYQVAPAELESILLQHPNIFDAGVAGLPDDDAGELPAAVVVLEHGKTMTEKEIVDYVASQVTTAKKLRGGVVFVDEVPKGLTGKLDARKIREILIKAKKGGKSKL
Sequence of Torsin-1A (Homo sapiens) (O14656 whole entry, looked up): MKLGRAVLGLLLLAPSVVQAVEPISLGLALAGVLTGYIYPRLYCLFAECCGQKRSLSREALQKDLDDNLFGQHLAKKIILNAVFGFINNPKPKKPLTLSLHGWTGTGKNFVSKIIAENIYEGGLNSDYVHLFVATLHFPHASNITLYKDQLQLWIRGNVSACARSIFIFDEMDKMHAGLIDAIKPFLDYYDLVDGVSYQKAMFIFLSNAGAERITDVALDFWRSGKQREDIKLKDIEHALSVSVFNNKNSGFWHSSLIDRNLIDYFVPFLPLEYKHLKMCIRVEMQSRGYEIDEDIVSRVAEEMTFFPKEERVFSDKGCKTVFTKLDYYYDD

Row | Structure (SMILES) | composite z-score [1] | composite z-score [2] | composite z-score [3] | composite z-score [4] | composite z-score [5] | composite z-score [6] | z-score [7] | composite z-score [8] | composite z-score [9] | z-score [10] | composite z-score [11] | z-score [12] | z-score [13] | z-score [14] | z-score [15] | composite z-score [16] | composite z-score [17] | composite z-score [18] | composite z-score [19] | composite z-score [20]
1 | CN1C(=O)C2C=CC(C(O)C#Cc3ccccc3)N(Nc3ccccc3)C2C1=O (stereo not given) | 0.974 | 1.24 | 0.884 | 0.985 | 1.18 | 0.101 | 1.11 | 0.473 | 1.24 | -1.21 (inactive) | 0.399 | 0.254 (inactive) | -0.141 (inactive) | -0.515 (inactive) | 0.526 (inactive) | 1.38 | 0.153 | 0.663 | 0.889 | 0.592
2 | O=C1O[C@H](c2ccccc2)[C@H](c2ccccc2)N2[C@H]1[C@@H](C(=O)Nc1nc3ccccc3s1)[C@]1(C(=O)Nc3ccccc31)[C@H]2c1ccc(OCCO)cc1 | 1.55 | 1.19 | 0.522 | 1.01 | 1.45 | 1.18 | -2.15 | 1.2 | -0.0258 | -4.2 (inactive) | 0.433 | -2.91 (inactive) | -0.538 (inactive) | -0.0515 (inactive) | -0.124 (inactive) | 0.534 | -0.113 | 0.927 | 1.2 | 1.5
3 | Cc1ccc(S[C@]2(C(=O)NCC(F)(F)F)CC(=O)N(C3CCCCC3)[C@@H]2c2ccc(CO)cc2I)cc1 | 0.21 | 1.21 | 0.543 | 0.774 | 0.969 | 0.621 | 2.17 | 0.465 | 0.395 | -0.691 (inactive) | -0.0208 | -1.76 (inactive) | 1.13 (inactive) | 0.622 (inactive) | 0.343 (inactive) | 0.864 | 0.0074 | -0.357 | 1.19 | 0.834
4 | COCCOC(=O)N1C(=O)[C@@]2(c3cc(C#CCC(C(=O)OC)C(=O)OC)ccc31)[C@H](C(=O)N1CCc3cc(OC)c(OC)cc3C1)[C@H]1C(=O)O[C@H](c3ccccc3)[C@H](c3ccccc3)N1[C@@H]2c1ccc(OCCO)cc1 | 2.19 | 1.2 | 0.497 | 0.783 | 1.31 | 1.45 | -1.04 | 1.02 | 0.519 | -1.25 (inactive) | 0.587 | -0.0887 (inactive) | -0.442 (inactive) | 0.0653 (inactive) | -0.333 (inactive) | 0.523 | 0.19 | 0.817 | 0.914 | 1.73
